Among the data in PubChem BioAssay AID624256 (NMMLSC, 2012) are GFP+ MAC1+ double positive, outcome and normalized GFP-positive differentiation values, retold here.

Each structure is given as a SMILES string. Out of some 360,000 compounds screened, about 3,700 (1%) were called active. About 2% were inconclusive and are not listed.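 How the source made its calls: active means normalized GFP-positive differentiation at or above the plate's own cutoff, the solvent-only control mean plus 3 SD; inconclusive means no clear call, values can overlap the other calls; inactive means the rest.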 The list comes from a sample in which actives are over-represented; it also holds similar structures and randomly drawn compounds.

The test can be described thus: induction of myeloid progenitor differentiation, primary screen, cell-based, flow cytometry, MLPCN library (AID 624256).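 On GFP+ MAC1+ double positive: cells exposed to compound for four days before flow analysis.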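 On normalized GFP-positive differentiation: cells exposed to compound for four days before flow analysis; 0% = DMSO wells and 100% = fulvestrant positive control at 5 µM.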 The settings on record: ER-HoxA9 myeloid progenitors, lysozyme-GFP differentiation, at 10 µM; GFP+ MAC1+ double positive: measured here: differentiation confirmed by MAC1 staining, stronger effect = higher value; normalized GFP-positive differentiation: stronger effect = higher value.
Regarding `O=C(NCc1cccnc1)c1cc(C2CCCN(C(=O)C3CCCCC3)C2)on1` (stereo not given), the GFP+ MAC1+ double positive stood at 0.6% and the result was inactive.
On to `Cc1cc2nc(C)n(CCCNC(=O)Nc3ccccc3)c2cc1C`, for which the GFP+ MAC1+ double positive worked out at 1.2% and the normalized GFP-positive differentiation is 33% (active).
Take `O=C(Nc1cccc2cccnc12)c1ccc2sc([C@H]3C[C@H](O)[C@@H](CO)O3)nc2c1`: the GFP+ MAC1+ double positive stood at 0.8% and the outcome was inactive.
The like results for `Cc1cc(=O)oc(C)c1C(=O)NCCN(C)Cc1ccccc1` were, in that order, 0.6% and “inactive”.
The like results for `O=C(NCc1ccccn1)[C@@H]1CCCN1C(=O)[C@@H]1CCCN1C(=O)c1ccccc1` were, in that order, 1.4% and “inactive”.
On the same counts, the results for `Cc1ccc(CSCC2Nc3ccc(C(=O)N4CCN(c5ccc(F)cc5)CC4)cc3NC2=O)cc1` (stereo not given) are 1.7% and “inactive”.
Consider `Cc1ccc(C(=O)NC2CCCC(C)C2C)cc1S(=O)(=O)N1CCCCC1` (stereo not given), for which the GFP+ MAC1+ double positive is 2.2% and the normalized GFP-positive differentiation was 27.1% (active).
In the case of `CC1=C(C(N)=O)C(c2ccc3c(c2)OCO3)n2nc(-c3cccc(C)c3)nc2N1` (stereo not given), the GFP+ MAC1+ double positive turned out to be 2% and the normalized GFP-positive differentiation was 8.9% (active).
With `CCCCCc1c(Cc2ccccc2)ncn1CCc1ccccc1OC`, the GFP+ MAC1+ double positive amounted to 3.9% and the compound was classed as inactive.
On the same counts, the results for `CCCCc1c(-c2ccc(Cl)cc2)ncn1CCc1ccccc1OC` are 2.2% and “inactive”.
On the same counts, the results for `CC1CCc2sc(C(=O)NCC(c3ccco3)N3CCCCC3)cc2C1` (stereo not given) are 0.5% and “inactive”.
The like results for `CC1(C(=O)NS(=O)(=O)c2ccccc2Cl)CCN1C(=O)c1cccc(F)c1` (stereo not given) were, in that order, 0.8% and “inactive”.
As for `COc1ccc(C(=O)C[n+]2ccc(C)cc2)cc1`, the GFP+ MAC1+ double positive is 0.2% and the call was inactive.
As for `COc1ccc(N2CCN(c3ccc([N+](=O)[O-])nc3)CC2)cc1`, the GFP+ MAC1+ double positive turned out to be 0.9% and the compound was classed as inactive.
On the same counts, the results for `CC(=O)Nc1cccc(Nc2ccc(C#N)cc2)c1` are 0.5% and “inactive”.
The like results for `O=S1(=O)CC(N2CCC(Cc3ccccc3)CC2)CN1Cc1ccccc1` (stereo not given) were, in that order, 1.3% and “inactive”.
For `CCOC(=O)[C@]12CCCC=C1N(CCC1=CCCCC1)C(=O)[C@H](CC(=O)N1CCSCC1)C2`, the GFP+ MAC1+ double positive stood at 4.4% and the outcome was inactive.
Consider `COc1cc(/C=N/O)cc(Br)c1OCc1cccc(Cl)c1`, for which the GFP+ MAC1+ double positive was 0.1% and the call was inactive.
With `O=C(Nc1ccc2sc3ccccc3c(=O)c2c1)c1ccccc1Cl`, the GFP+ MAC1+ double positive is 0.3% and the normalized GFP-positive differentiation was 12.5% (active).
For `CCc1nc2c(OCc3ccc(Cl)cc3Cl)cccn2c1N(C)C(=O)C(C)C`, the GFP+ MAC1+ double positive turned out to be 1.8% and the result was inactive.
On the same counts, the results for `Cc1ccc(S(=O)(=O)NCC(C)NS(C)(=O)=O)cc1` (stereo not given) are 2% and “inactive”.
`CCCCCCCCN1C(=O)[C@H](CC(=O)NCc2cccc3ccccc23)C[C@@]2(C(=O)OC)CCCCC=C12`: the GFP+ MAC1+ double positive stood at 1.4% and the call was inactive.
The like results for `COc1ccc(NCCc2ccccn2)cc1` were, in that order, 0.7% and “inactive”.
On the same counts, the results for `COc1cc(/C=C2/C(=O)NN(c3ccc(F)cc3)C2=O)cc([N+](=O)[O-])c1O` are 0.5% and “inactive”.
The like results for `Nc1cccc(-c2cncc(N3CCN(Cc4ccccn4)CC3)n2)c1` were, in that order, 0.8% and “inactive”.
`O=C(NNC(=S)NCc1ccco1)C(c1ccccc1)c1ccccc1`: the GFP+ MAC1+ double positive is 5.5% and the normalized GFP-positive differentiation is 175% (active).
Regarding `Cn1c(=O)c2cc(NC(=O)NCCc3cccs3)ccc2n1Cc1cccc(C(F)(F)F)c1`, the GFP+ MAC1+ double positive was found to be 1.6% and the outcome was inactive.
On the same counts, the results for `COc1ccc2c(c1)c1ncn(Cc3ccccn3)c(=O)c1n2C` are 0.7% and “inactive”.
For the compound `CCOC(=O)[C@]12CCCC=C1N(CCC1=CCCCC1)C(=O)[C@H](CC(=O)NCCCOC)C2`, the GFP+ MAC1+ double positive came out at 2.8% and the result was inactive.
On the same counts, the results for `CC(=O)c1c(C)[nH]c(C(=O)NCc2ccc(C)cc2)c1C` are 1.3% and “inactive”.
On the same counts, the results for `CO/N=C/CC(=O)c1ccc(OC)cc1` are 0.8% and “inactive”.
As for `NNC(=O)c1ccc(COCC(F)(F)C(F)F)cc1`, the GFP+ MAC1+ double positive worked out at 0.4% and the compound was called inactive.
The like results for `CCc1nc2c(OCC(=O)C(C)(C)C)cccn2c1N(C)C(=O)c1ccccc1F` were, in that order, 0.3% and “inactive”.
The like results for `O=C1OCCOC2CCCc3oc(-c4ccccc4)c1c32` (stereo not given) were, in that order, 0.1% and “inactive”.
The like results for `Cn1c(Nc2ccc(F)cc2)nc2cc(-c3ccsc3)sc2c1=O` were, in that order, 0.7% and “inactive”.
On to `CCOc1ccc(Cn2nnc(C(=O)Nc3ccc(OC)cc3OC)c2N)cc1`, for which the GFP+ MAC1+ double positive was 12.5% and the normalized GFP-positive differentiation is 38% (active).
As to `CCCCCCCCN1C(=O)[C@H](CC(=O)NCC23CC4CC(CC(C4)C2)C3)C[C@@]2(C(=O)OC)CCCCC=C12`, the GFP+ MAC1+ double positive amounted to 1% and the call was inactive.
As for `COc1cc(-c2n[nH]c(=S)n2Cc2ccccc2)cc(OC)c1OC`, the GFP+ MAC1+ double positive was determined as 22.5% and the normalized GFP-positive differentiation was 297% (active).
As to `CO[C@@H]1CN(C)C(=O)c2cc(NC(=O)Nc3cc(F)ccc3F)ccc2OC[C@H](C)N(C(=O)c2ccccn2)C[C@@H]1C`, the GFP+ MAC1+ double positive is 1.3% and the call was inactive.
Consider `COc1ccc(N2c3ccccc3CN(Cc3ccccc3)[C@@H](C)[C@H]2Cc2ccc(-c3ccccc3)cc2)cc1`, for which the GFP+ MAC1+ double positive was 3% and the compound was classed as inactive.
